# Test results published in PubChem BioAssay (EPA / NIEHS).
# Where “and” joins values, the source holds several entries; their conditions need not be identical. Equal values may be shown once. Inconclusive results are not listed. Calls of active or inactive are those of the source. Rule for the calls: active = hit-call score of the fitted dose curve at least 0.9, where 1 is the maximum; inconclusive = response in the unintended direction; inactive = score below 0.9.
# Columns and labels:
# [1] = biological target: Tyrosine-protein phosphatase non-receptor type 11 (Homo sapiens) (UniProt Q06124); assay: NVS_ENZ_hPTPN11: NovaScreen (NVS) Enzymatic Assay for human Protein Tyrosine Phosphatase Non-receptor Type 11 (PTPN11) (AID 2283202)
# In short: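 Recombinant human PTPN11 activity on a fluorescent substrate, with substrate/product separated by electrophoretic mobility shift; read 0.5 h after dosing, loss of signal vs DMSO. Duplicate 25 uM screen, then concentration-response up to 50 uM.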
# [2] = biological target: Serine/threonine-protein phosphatase PP1-alpha catalytic subunit (Homo sapiens) (UniProt P62136); assay: NVS_ENZ_hPPP1CA: NovaScreen (NVS) Enzymatic Assay for human Protein Phosphatase 1 Aatalytic subunit Alpha (PPP1CA) (AID 2283200)
# In short: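 Recombinant enzyme activity read by fluorescence with electrophoretic mobility shift separating substrate from product, 1.33 h after dosing; loss of signal vs DMSO baseline. Primary screen in duplicate at 25 uM; actives retested in concentration-response up to 50 uM.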
# [3] = biological target: human Phosphodiesterase 5 (PDE5), PDE5A (gene 8654) (UniProt O76074); assay: NVS_ENZ_hPDE5: NovaScreen (NVS) Enzymatic Assay for human Phosphodiesterase 5 (PDE5) (AID 2283194)
# In short: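 Recombinant human PDE5 with specific substrate, read 1 h after dosing by fluorescence with electrophoretic mobility-shift separation of substrate and product. Initial single-concentration duplicate screen at 25 uM, actives followed in concentration series; loss of activity versus DMSO.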
# [4] = biological target: human Phosphodiesterase 10 (PDE10), PDE10A (gene 10846) (UniProt Q9Y233); assay: NVS_ENZ_hPDE10: NovaScreen (NVS) Enzymatic Assay for human Phosphodiesterase 10 (PDE10) (AID 2283195)
# In short: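 Recombinant human PDE10 with fluorescent substrate, 1 h, product separated by electrophoretic mobility shift. Loss of enzyme activity fitted against DMSO; initial screen 25 uM in duplicate, actives run to 50 uM maximum.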
# [5] = biological target: Tyrosine-protein phosphatase non-receptor type 13 (Homo sapiens) (UniProt Q12923); assay: NVS_ENZ_hPTPN13: NovaScreen (NVS) Enzymatic Assay for human Protein Tyrosine Phosphatase Non-receptor Type 13 (PTPN13) (AID 2283205)
# In short: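 Cell-free assay of recombinant human PTPN13 with a fluorescent substrate, product separated by electrophoretic mobility shift and read 0.5 h after dosing. Primary screen at 25 uM in duplicate, then concentration-response up to 50 uM. Loss of signal fitted against DMSO.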
# [6] = biological target: Tyrosine-protein phosphatase non-receptor type 14 (Homo sapiens) (UniProt Q15678); assay: NVS_ENZ_hPTPN14: NovaScreen (NVS) Enzymatic Assay for human Protein Tyrosine Phosphatase Non-receptor Type 14 (PTPN14) (AID 2283206)
# In short: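 Cell-free recombinant human PTPN14 with fluorescent substrate, read 0.5 h after dosing by fluorescence and electrophoretic mobility shift separating substrate from product. Primary screen at 25 uM in duplicate; hits run to 50 uM maximum; loss of signal versus DMSO.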
# [7] = biological target: human Protein Phosphatase, Mg2+/Mn2+ Dependent 1A (PPM1A), PPM1A (gene 5494) (UniProt P35813); assay: NVS_ENZ_hPPM1A: NovaScreen (NVS) Enzymatic Assay for human Protein Phosphatase, Mg2+/Mn2+ Dependent 1A (PPM1A) (AID 2283198)
# In short: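 Cell-free recombinant PPM1A phosphatase assay with fluorescent substrate, read 1 h after dosing by electrophoretic mobility shift. Chemicals screened in duplicate at 25 uM, then in concentration-response up to 50 uM; loss of activity versus DMSO.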
# [8] = biological target: human Phosphoinositide 3-kinase alpha (PI3Ka), PIK3CA (gene 5290) (UniProt P42336); assay: NVS_ENZ_hPI3Ka: NovaScreen (NVS) Enzymatic Assay for human Phosphoinositide 3-kinase alpha (PI3Ka) (AID 2283196)
# In short: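 Fluorescence/mobility-shift readout of substrate conversion by recombinant enzyme, 1 h post-dosing. Primary screen in duplicate at 25 uM; actives (e.g. ≥30% inhibition) retested in singleton concentration-response, top concentration 50 uM.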
# [9] = biological target: human Protein Tyrosine Phosphatase Non-receptor Type 1 (PTPN1), PTPN1 (gene 5770) (UniProt P18031); assay: NVS_ENZ_hPTPN1: NovaScreen (NVS) Enzymatic Assay for human Protein Tyrosine Phosphatase Non-receptor Type 1 (PTPN1) (AID 2283201)
# In short: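 Cell-free fluorogenic-substrate activity assay on recombinant enzyme, read 1.33 h after dosing by fluorescence and electrophoretic mobility shift; loss of signal vs DMSO baseline. Primary screen in duplicate at 25 uM, hits then run in concentration-response up to 50 uM.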
# [10] = biological target: Tyrosine-protein phosphatase non-receptor type 12 (Homo sapiens) (UniProt Q05209); assay: NVS_ENZ_hPTPN12: NovaScreen (NVS) Enzymatic Assay for human Protein Tyrosine Phosphatase Non-receptor Type 12 (PTPN12) (AID 2283204)
# In short: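 Single-concentration duplicates (25 uM) preceded singleton concentration-response up to 50 uM for chemicals passing threshold. Cell-free recombinant PTPN12 activity was read 1.33 h after dosing via fluorescence after mobility-shift separation; loss of signal versus DMSO.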
# Sequence of human Phosphoinositide 3-kinase alpha (PI3Ka), PIK3CA (gene 5290) (P42336 whole entry, looked up): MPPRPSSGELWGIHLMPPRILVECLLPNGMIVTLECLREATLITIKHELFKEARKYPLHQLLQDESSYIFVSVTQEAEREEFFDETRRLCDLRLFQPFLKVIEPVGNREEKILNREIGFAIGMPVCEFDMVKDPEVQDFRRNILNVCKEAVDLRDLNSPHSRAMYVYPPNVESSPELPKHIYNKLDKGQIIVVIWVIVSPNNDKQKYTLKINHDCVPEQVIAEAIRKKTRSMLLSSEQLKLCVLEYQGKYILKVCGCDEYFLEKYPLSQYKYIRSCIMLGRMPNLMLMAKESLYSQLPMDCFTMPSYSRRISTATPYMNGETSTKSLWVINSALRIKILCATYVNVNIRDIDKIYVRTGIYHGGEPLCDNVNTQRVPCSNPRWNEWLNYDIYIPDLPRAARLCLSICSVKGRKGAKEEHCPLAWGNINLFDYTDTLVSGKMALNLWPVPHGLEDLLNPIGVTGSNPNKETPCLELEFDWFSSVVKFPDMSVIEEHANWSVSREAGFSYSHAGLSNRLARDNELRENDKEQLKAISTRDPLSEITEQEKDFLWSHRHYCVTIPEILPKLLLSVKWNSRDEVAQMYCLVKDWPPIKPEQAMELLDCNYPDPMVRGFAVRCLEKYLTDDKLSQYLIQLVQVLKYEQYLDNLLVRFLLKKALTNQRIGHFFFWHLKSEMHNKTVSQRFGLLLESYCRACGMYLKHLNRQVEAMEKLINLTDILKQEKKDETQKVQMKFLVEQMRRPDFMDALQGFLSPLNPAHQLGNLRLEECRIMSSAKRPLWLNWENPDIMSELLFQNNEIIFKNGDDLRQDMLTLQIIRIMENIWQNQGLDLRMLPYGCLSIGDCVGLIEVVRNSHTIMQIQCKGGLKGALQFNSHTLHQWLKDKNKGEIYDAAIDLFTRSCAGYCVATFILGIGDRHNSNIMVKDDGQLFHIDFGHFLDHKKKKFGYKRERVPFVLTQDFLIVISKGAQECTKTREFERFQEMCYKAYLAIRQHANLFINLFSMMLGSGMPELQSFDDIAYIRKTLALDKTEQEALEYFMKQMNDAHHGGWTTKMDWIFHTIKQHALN
# Sequence of human Phosphodiesterase 10 (PDE10), PDE10A (gene 10846) (Q9Y233 whole entry, looked up): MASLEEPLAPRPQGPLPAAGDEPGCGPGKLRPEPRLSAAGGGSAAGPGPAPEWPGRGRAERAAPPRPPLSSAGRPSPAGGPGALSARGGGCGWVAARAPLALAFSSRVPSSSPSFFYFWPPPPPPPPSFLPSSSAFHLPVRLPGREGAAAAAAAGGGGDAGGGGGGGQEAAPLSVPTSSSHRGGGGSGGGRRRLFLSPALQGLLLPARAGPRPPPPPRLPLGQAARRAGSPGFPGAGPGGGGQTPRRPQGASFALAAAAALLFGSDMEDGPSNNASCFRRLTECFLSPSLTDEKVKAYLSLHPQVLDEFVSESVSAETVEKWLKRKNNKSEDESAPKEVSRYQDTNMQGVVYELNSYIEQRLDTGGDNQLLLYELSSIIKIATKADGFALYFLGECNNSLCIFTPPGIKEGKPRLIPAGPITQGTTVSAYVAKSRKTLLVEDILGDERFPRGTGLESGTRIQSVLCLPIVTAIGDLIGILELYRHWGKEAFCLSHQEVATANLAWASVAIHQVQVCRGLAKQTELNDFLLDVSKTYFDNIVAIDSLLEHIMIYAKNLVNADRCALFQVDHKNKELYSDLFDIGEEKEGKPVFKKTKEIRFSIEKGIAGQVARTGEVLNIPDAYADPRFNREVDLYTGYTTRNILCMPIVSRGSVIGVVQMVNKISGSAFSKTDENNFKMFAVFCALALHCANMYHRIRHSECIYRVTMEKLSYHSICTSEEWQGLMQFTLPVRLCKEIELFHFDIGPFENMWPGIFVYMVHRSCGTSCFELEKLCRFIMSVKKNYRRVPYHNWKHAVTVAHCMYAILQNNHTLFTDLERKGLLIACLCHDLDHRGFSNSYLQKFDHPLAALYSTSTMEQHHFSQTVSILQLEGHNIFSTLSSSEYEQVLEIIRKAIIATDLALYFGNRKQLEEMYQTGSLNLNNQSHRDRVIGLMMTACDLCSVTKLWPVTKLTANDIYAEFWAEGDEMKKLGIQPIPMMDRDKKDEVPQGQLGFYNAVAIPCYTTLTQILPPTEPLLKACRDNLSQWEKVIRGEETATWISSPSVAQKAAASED
# Sequence of Tyrosine-protein phosphatase non-receptor type 14 (Homo sapiens) (Q15678 whole entry, looked up): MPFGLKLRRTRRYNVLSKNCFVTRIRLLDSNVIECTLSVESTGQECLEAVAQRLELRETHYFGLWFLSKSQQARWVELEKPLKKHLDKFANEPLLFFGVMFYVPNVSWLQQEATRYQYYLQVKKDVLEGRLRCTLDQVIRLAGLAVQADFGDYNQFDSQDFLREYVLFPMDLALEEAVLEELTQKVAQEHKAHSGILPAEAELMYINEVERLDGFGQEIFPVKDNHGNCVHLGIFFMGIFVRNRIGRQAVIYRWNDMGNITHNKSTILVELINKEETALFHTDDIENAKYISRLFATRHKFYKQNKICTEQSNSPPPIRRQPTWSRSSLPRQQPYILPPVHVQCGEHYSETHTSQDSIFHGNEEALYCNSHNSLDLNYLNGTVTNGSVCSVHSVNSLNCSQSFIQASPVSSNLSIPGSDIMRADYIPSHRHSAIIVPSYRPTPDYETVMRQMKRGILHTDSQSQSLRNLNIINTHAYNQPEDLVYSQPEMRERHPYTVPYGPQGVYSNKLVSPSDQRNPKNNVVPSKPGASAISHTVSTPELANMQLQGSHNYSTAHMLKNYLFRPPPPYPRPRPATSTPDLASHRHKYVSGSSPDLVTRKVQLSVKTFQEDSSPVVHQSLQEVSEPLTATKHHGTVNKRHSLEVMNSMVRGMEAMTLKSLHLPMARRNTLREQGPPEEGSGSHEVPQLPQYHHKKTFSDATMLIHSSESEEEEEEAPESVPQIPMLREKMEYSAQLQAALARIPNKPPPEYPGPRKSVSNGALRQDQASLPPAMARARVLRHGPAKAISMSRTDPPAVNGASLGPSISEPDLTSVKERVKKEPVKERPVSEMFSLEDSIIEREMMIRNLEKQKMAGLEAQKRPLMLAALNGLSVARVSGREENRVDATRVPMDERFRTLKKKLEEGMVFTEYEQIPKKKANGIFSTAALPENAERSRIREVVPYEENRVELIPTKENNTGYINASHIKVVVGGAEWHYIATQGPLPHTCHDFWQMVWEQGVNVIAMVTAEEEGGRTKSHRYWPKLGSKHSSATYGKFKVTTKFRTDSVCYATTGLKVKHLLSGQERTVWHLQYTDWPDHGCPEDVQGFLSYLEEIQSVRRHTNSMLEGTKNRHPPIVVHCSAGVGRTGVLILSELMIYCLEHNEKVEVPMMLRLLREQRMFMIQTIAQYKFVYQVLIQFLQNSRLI
# Sequence of Serine/threonine-protein phosphatase PP1-alpha catalytic subunit (Homo sapiens) (P62136 whole entry, looked up): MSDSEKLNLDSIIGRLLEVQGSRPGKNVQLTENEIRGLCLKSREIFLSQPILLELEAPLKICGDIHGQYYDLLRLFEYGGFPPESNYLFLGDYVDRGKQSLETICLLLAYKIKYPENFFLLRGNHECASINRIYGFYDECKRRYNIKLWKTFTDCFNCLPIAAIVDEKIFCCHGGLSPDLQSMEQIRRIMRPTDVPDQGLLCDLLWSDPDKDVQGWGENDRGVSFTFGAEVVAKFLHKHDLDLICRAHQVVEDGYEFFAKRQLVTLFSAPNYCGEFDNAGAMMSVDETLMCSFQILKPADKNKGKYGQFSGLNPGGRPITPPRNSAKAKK
# Sequence of Tyrosine-protein phosphatase non-receptor type 11 (Homo sapiens) (Q06124 whole entry, looked up): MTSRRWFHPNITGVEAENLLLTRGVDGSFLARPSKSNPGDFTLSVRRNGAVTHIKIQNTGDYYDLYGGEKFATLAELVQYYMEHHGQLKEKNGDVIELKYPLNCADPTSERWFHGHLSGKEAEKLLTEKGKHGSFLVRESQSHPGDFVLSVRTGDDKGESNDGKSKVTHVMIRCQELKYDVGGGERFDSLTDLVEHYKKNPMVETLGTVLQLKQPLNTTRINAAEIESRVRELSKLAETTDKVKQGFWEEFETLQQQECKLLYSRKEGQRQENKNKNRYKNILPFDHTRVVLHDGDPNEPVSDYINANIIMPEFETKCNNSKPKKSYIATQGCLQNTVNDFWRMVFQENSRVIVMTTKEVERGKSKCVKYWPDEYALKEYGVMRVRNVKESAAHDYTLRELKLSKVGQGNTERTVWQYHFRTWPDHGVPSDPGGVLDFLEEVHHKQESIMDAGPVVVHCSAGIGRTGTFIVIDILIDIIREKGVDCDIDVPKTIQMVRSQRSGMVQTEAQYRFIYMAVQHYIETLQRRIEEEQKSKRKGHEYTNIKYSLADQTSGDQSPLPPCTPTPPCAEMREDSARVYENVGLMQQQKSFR
# Sequence of human Protein Phosphatase, Mg2+/Mn2+ Dependent 1A (PPM1A), PPM1A (gene 5494) (P35813 whole entry, looked up): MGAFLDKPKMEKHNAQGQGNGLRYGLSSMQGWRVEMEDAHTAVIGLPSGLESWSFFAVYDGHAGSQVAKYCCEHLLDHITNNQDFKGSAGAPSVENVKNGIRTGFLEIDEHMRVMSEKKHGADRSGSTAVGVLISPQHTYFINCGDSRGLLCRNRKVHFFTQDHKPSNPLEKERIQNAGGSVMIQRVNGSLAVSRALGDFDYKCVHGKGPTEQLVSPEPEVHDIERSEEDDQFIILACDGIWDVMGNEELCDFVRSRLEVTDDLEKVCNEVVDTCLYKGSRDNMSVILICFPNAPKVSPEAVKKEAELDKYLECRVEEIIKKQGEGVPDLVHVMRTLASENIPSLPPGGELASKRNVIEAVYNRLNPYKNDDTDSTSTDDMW
# Sequence of human Protein Tyrosine Phosphatase Non-receptor Type 1 (PTPN1), PTPN1 (gene 5770) (P18031 whole entry, looked up): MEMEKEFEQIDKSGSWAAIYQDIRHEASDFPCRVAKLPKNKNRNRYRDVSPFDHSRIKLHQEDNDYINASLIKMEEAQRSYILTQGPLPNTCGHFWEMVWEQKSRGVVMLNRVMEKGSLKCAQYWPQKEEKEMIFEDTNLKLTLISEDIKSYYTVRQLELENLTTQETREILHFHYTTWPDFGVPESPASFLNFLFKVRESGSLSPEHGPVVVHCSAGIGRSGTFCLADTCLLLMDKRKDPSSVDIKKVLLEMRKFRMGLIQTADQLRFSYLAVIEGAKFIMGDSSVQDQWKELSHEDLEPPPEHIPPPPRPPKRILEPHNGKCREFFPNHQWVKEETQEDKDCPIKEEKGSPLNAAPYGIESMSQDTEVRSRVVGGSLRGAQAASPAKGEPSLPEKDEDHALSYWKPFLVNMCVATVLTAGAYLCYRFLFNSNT
smiles,measurement,setting,value
O=C1CCC(C2CCCCC2)CC1,outcome,[1],inactive
CCOC(=O)O[C@H](C)OC(=O)c1ccc2c(c1)cc(C(=O)NC1CCN(C(C)C)CC1)n2Cc1cc(-c2ccc(Cl)s2)on1,AC50,[2],18.6 µM (active)
CCN(CC)C(=O)c1cc(S(=O)(=O)Cc2ccccc2)c(N2CCC(c3ccccc3)CC2)cc1N(CC)CCN(C)C,outcome,[3],inactive
same,AC50,[4],16 µM (active)
same,outcome,[5],inactive
CC[C@H](NC(=O)c1cc(F)ccc1NS(=O)(=O)c1cccc2cccnc12)c1ccccc1,outcome,[3],inactive
same,outcome,[2],inactive
Oc1ccc2ccccc2c1,outcome,[6],inactive
Cc1c2ccccc2c(C)c2c1ccc1ccccc12,outcome,[2],inactive
CCCCCCCCCC(=O)O,outcome,[7],inactive
O=C1O[C@H]([C@@H](O)CO)C(O)=C1O,outcome,[8],inactive
CN1C(=O)N(c2ccccc2Br)Cc2cnc(Nc3ccc4c(c3)OCC(CO)O4)nc21 (configuration not stated),AC50,[4],1.09 µM (active)
same,outcome,[9],inactive
same,outcome,[6],inactive
O=C1c2ccccc2C(=O)N1CCc1noc(-c2ccc(CN3CCCCCC3)s2)n1,outcome,[1],inactive
O=C(O)Cc1cc(I)c(Oc2ccc(O)c(I)c2)c(I)c1,AC50,[4],3.32 µM (active)
CCN(Cc1cccc(S(=O)(=O)O)c1)c1ccc(C(=C2C=CC(=[N+](CC)Cc3cccc(S(=O)(=O)O)c3)C=C2)c2ccccc2S(=O)(=O)[O-])cc1,AC50,[2],5.82 µM (active)
same,AC50,[6],11.9 µM (active)
CC[C@@H]1C[C@H](N(Cc2cc(C(F)(F)F)cc(C(F)(F)F)c2)C(C)=O)c2cc(C(F)(F)F)ccc2N1C(=O)OC(C)C,outcome,[9],inactive
c1ccc2ccccc2c1,outcome,[2],inactive
same,outcome,[1],inactive
CCCCCCCCOC(=O)c1cc(O)c(O)c(O)c1,outcome,[8],inactive
CN(C)C(=O)C1(N2CCCCC2)CCN(CC[C@@]2(c3ccc(Cl)c(Cl)c3)CN(C(=O)c3ccccc3)CCO2)CC1,outcome,[3],inactive
CCCCCCCCN(C)CCCCCCCC,outcome,[8],inactive
same,outcome,[7],inactive
COc1cc(C(=O)NC2CCN(C)CC2)ccc1Nc1ncc2c(n1)N(C1CCCC1)CC(F)(F)C(=O)N2C,AC50,[3],0.00376 µM (active)
same,AC50,[4],3.76 µM (active)
same,outcome,[6],inactive
COc1cccc([C@H](O)C2CCN(CCc3ccc(F)cc3)CC2)c1OC,outcome,[3],inactive
c1ccc(C[n+]2cccc3ccccc32)cc1,outcome,[9],inactive
CCCCOC(=O)CC(CC(=O)OCCCC)(OC(C)=O)C(=O)OCCCC,outcome,[5],inactive
CC/C(=C(/CC)c1ccc(O)cc1)c1ccc(O)cc1,outcome,[3],inactive
same,AC50,[8],40 µM (active) and 17.3 µM (active) and 27.8 µM (active)
same,outcome,[1],inactive
same,outcome,[10],inactive
same,outcome,[6],inactive
Clc1cc(Cl)c2c(c1)N=C1CCCCCN1C2,outcome,[3],inactive
CC(C)(O)c1ccc(CNC(=O)c2cccnc2Oc2ccc3nonc3c2)cc1,outcome,[7],inactive
Cc1cc(F)ccc1-c1cc(N2CC[C@@H](O)[C@H]2CO)ncc1N(C)C(=O)C(C)(C)c1cc(C(F)(F)F)cc(C(F)(F)F)c1,AC50,[3],4.05 µM (active)
CC(C)(C)c1csc(-c2cc3cc(OCc4ccccc4CC(=O)O)ccc3o2)n1,outcome,[3],inactive
same,outcome,[9],inactive
same,outcome,[1],inactive
